The entries come from a sample that favours hits as a whole.
NPR2 activator: GC-B (human) receptor activation. AID 1920062. HEK293-GC-B cells, CNP EC30, cGMP TR-FRET; 0% at EC30 CNP, 100% saturating CNP. activation, % at 10 µM. hit rate 0.11% among 370,000. P20594;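 active = activation at 10 µM reaching about 35% in either raw or pattern-adjusted values, limit read from the data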
GC-A act: GC-A (human) enzyme activation; P16066; HEK293 GC-A cells, cGMP TR-FRET, EC30 ANP; 0% at EC30 ANP, 100% saturating ANP; activation, % at 10 µM; hit rate 0.14% among 370,000; AID 1671463; in the data active = activation above about 40%
Target sequence (P16066 whole entry, looked up): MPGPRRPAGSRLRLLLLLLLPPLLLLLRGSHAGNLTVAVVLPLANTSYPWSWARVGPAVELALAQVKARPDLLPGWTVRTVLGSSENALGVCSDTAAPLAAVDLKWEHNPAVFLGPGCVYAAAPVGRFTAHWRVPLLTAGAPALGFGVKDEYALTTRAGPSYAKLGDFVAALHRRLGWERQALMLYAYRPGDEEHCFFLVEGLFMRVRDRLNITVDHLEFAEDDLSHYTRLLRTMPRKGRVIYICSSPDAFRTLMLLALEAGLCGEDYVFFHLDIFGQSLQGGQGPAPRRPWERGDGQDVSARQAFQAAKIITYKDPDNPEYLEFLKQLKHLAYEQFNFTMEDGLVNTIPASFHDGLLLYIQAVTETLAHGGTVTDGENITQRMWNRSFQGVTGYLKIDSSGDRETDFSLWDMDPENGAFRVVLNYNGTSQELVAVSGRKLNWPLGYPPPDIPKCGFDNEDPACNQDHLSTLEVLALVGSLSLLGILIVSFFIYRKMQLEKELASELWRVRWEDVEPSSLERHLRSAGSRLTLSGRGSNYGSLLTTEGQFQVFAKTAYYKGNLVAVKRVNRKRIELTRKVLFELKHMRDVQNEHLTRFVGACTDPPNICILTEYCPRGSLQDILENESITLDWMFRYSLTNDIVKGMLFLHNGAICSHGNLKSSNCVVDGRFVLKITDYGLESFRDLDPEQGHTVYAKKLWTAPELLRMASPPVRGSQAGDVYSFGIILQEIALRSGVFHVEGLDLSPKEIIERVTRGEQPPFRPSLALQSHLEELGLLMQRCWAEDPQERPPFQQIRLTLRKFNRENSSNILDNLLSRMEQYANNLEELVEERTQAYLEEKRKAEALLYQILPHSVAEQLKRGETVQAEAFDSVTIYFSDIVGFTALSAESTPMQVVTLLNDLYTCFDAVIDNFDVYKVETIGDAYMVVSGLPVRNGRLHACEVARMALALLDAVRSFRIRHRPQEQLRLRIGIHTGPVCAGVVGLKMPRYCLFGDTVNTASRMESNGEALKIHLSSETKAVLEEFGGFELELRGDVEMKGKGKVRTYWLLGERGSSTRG
ALR inh: blocks human ALR sulfhydryl oxidase activity. P55789. purified ALR, DTT oxidation, H2O2 HRP-luminol luminescence. inhibition, % (test concentration not listed). hit rate 3.8% among 290,000. AID 485317;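 active = mean replicate inhibition above about 79%, with every replicate also reaching it, limit read from the data; inconclusive = only one of the two criteria met; inactive = mean below limit and not every replicate reaching it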
HDAC3 inh: inhibitors of human histone deacetylase 3; O15379; recombinant HDAC3, fluorogenic peptide/trypsin coupled, fluorescence; inhibition, % at 8.3 µM; hit rate 0.15% among 320,000; in the data active = inhibition above about 26%, passing the limit was not always enough; inconclusive = no clear call, values can overlap the other calls
Each line names hits and unclear results; the compound was inactive in the other large screens.

O=C(CNC1CCCC1)Nc1ccc(N2CCCCCC2)cc1	none (no result: ALR inh)
O=C(O)c1ccc(-c2cccc(Cl)c2)o1	none
O=C(C#Cc1ccccc1)Nc1ccc(F)cc1	ALR inh 97
Cc1cc(Sc2nnc(/N=C/N(C)C)s2)c2ccccc2n1	ALR inh 98.3
COc1ccccc1NC(=O)COC(=O)C1CC2CCCC(C1)C2=O (stereo not given)	none
COc1ccc(-c2oc3c(c2C(=O)OCCCO)C(OCCO)CCC3)cc1 (stereo not given)	none (no result: ALR inh, HDAC3 inh)
CC(NC(=O)C(=O)N1CCCCC1)C(c1cccs1)N1CCN(c2ccccc2)CC1 (stereo not given)	ALR inh 99
Cc1cc(C)n(CCC(=O)N2CCCC(Nc3ccc(F)cc3)C2)n1 (stereo not given)	ALR inh 98.4
O=C1c2ccccc2NC(c2ccccc2O)N1O (stereo not given)	ALR inh 91
COc1ccc(OC)c(NC(=O)CSc2nn3c(=O)c(C)nnc3s2)c1	ALR inh 85.6 (no result: HDAC3 inh)
Nc1ccccc1OCCOCCOc1ccccc1N	ALR inh 97.8
Cc1nc2cc(C(=O)N3c4ccccc4CC3C)ccc2s1 (stereo not given)	none
C=CCn1c(NCc2ccco2)nc2ccccc21	none
COc1ccc(C(=O)N/N=C/c2ccc(OC)c(CSc3ccccn3)c2)cc1	ALR inh 99
CCOC(=O)C1=NN2C(O)C3(C)CC(C(=O)OCC)=NN3C(O)C2(C)C1 (stereo not given)	none (no result: ALR inh, HDAC3 inh)
COc1cc(C(=O)N2c3ccccc3CCC2C)cc(OC)c1OC (stereo not given)	none
Cc1csc(SCC(=O)NC(=O)NC2CCCC2)n1	none
CC(N)c1ccc(Cl)cc1Cl (stereo not given)	none
O=C1CN(S(=O)(=O)c2cccc(C(=O)O)c2)c2ccccc2N1	none
O=C(CC1SC(=O)NC1=O)Oc1ccc(/C=N/NC(=O)c2ccccc2O)cc1 (stereo not given)	ALR inh 99
Cc1ccc(-c2nc3ncccn3c2Nc2ccc3c(c2)OCO3)o1	ALR inh 99
CCN(CC)c1ccc(NC(=O)c2ccc(Br)o2)cc1	ALR inh 96 (no result: NPR2 activator, GC-A act)
COc1cccc(C2Nc3cc(Cl)c(S(N)(=O)=O)cc3S(=O)(=O)N2)c1 (stereo not given)	none
CCOc1cc(CNc2ccc3c(c2)OCCO3)cc(Br)c1OCC(N)=O	none
O=C(c1ccc(CS(=O)Cc2ccc(Cl)cc2)o1)N1CCN(c2ccccc2)CC1 (stereo not given)	ALR inh 93
CCOC(=O)N1CCN(C(=O)Cc2ccc(Cl)cc2)CC1	ALR inh 96.1
COc1ccc(C(=O)Nc2ccccc2N2CCCC2)cc1	ALR inh 94
Cc1cccc(C)c1NC(=O)CSc1nc(-c2ccco2)cc(C(F)(F)F)n1	GC-A act 57 (no result: ALR inh)
CC1(C)C2CCC(CN)C1C2 (stereo not given)	none (no result: ALR inh, HDAC3 inh)
Cc1cc(C)cc(N(C(=O)c2sc(C)nc2C)C(C(=O)NC(C)(C)C)c2ccncc2)c1 (stereo not given)	none (no result: ALR inh)
O=C(COC(=O)c1cccc(Br)c1)NC1CCCCCCC1	none (no result: ALR inh, HDAC3 inh)
COCCn1c(=NC(=O)CCS(=O)(=O)c2ccccc2)sc2cc(C(=O)OC)ccc21	GC-A act 61
CCN(CC)c1ccc(NC(=O)c2cccc(C)c2OC)c(C)c1	ALR inh 99
Cc1ccc(NCc2nc3ccccc3n2C)cc1C	ALR inh 98.2
COc1ccccc1NC(=O)c1ccccc1Nc1ccccc1	none
Cc1ccc(NC(=S)N(CCN2CCCCC2)Cc2ccco2)cc1Cl	none (no result: ALR inh)
O=c1[nH]ncc(N/N=C\c2ccc(O)cc2O)c1Cl	ALR inh 96
CC(C)(C)Nc1c(C2CCNCC2)nc2c(OCc3ccccc3)cccn12	none (no result: ALR inh, HDAC3 inh)
CCS(=O)(=O)C1=NN2C(=N)/C(=C\c3ccc(OC(=O)c4ccco4)c(Br)c3)C(=O)N=C2S1	HDAC3 inh 39.2 (no result: NPR2 activator, GC-A act)
O=C1NN(c2cccc(Br)c2)C(=O)/C1=C\c1ccc(O)cc1	ALR inh 98
COc1ccc2c(c1)cc(C(=O)O)n2C	none
C[C@@H]1CCC[C@@]2(O[C@@H](CCO)C[C@@H](O)[C@@H]2O)O1	none
O=C(CSc1nc(=O)n(CCCN2CCOCC2)c2c1CCCC2)Nc1cccc(Cl)c1	ALR inh 99, HDAC3 inh inconclusive
CCOC(=O)c1c(-c2ccc(C)o2)csc1NC(=O)CSc1nnc(C)s1	none
O=C(NNC(=S)Nc1ccc(F)cc1)c1cccc([N+](=O)[O-])c1	none (no result: ALR inh)
COC(=O)Nc1ccc2c(c1)ncn2C1CCCCC1	none
COc1ccc(CCNC(=O)CSc2nn3c(=O)c(C)nnc3s2)cc1OC	none
CCC(/C=C1\Sc2ccc(OC)cc2N1CC)=C\c1sc2ccc(OC)cc2[n+]1CCCS(=O)(=O)[O-]	ALR inh 97
Cc1ccccc1-c1nc(CS(=O)CC(=O)NCCN2CCOCC2)c(C)o1 (stereo not given)	ALR inh 99.2
C=CCn1c(SCC(=O)c2ccc(O)c(O)c2)nnc1-c1ccc(C)cc1	none
CSc1ncccc1C(=O)OCC(=O)N1CCc2ccccc21	none
O=S1(=O)CCN2C=C(Cl)C=C(Cl)C2=N1	none
CN1CCc2c(sc(NC(=O)c3ccco3)c2C(N)=O)C1	none
CC(C#N)Sc1ccc(S(=O)(=O)N2CCCC2)cn1 (stereo not given)	none
COc1ccc2nc3ccccc3nc2c1N	ALR inh 99.2
CC(C)CCN1CCC[C@]2(N[C@H](c3ccc(C(F)(F)F)cc3)[C@@H]3C(=O)N(Cc4ccccc4)C(=O)[C@@H]32)C1=O	none (no result: ALR inh, HDAC3 inh)
CC(=O)Oc1ccc(-c2cccc(C(=O)N(C)c3ccc(O)cc3)c2)cc1	ALR inh 86
Oc1ccc(-c2nc3ncccn3c2Nc2ccc3c(c2)OCO3)cc1	ALR inh 99
Cc1nn(C(=O)CNS(=O)(=O)c2ccccc2)c(C)c1Sc1ccc(Cl)cc1	none
O=C1Nc2ccc(Br)cc2/C1=C/C(=O)c1ccccc1	none (no result: ALR inh, HDAC3 inh)
CCc1ccccc1N(CC(=O)N1CCN(c2ccccc2)CC1)S(C)(=O)=O	ALR inh 98
Cc1ccc(C(=O)N/C(=C/c2ccco2)C(=O)NCCc2c[nH]c3ccccc23)cc1	none (no result: ALR inh)
Cc1ccc(CN2CCN(C(=O)C3CCCO3)CC2)cc1 (stereo not given)	ALR inh 99
CC(OC(=O)CNC(=O)c1ccc2ccccc2c1)C(=O)N(C)C1CCCCC1 (stereo not given)	none (no result: ALR inh)
O=C(c1ccc2c(c1)N(Cc1ccccc1)CCS2)N1CCCCC1	ALR inh 98.9
Cc1cc(-c2nnc(SCC(=O)Nc3nc(-c4ccccc4)cs3)o2)no1	ALR inh 99
C/C(=N\Nc1ccc(Cl)c(C(=O)O)c1)c1cccc([N+](=O)[O-])c1	ALR inh 97.8
Cc1ccc2nc(SCC(=O)Nc3ccc(C)c([N+](=O)[O-])c3)[nH]c2c1	ALR inh 87.4
COc1ccc(NC(=O)COC(=O)CNC(=O)c2cccs2)cc1Cl	none
O=C(O)/C=C/C(=O)Nc1ccc(OCc2ccccc2)cc1	none
CCCCN1CN2Cc3cc(F)ccc3C2CS1(=O)=O (stereo not given)	none (no result: ALR inh, HDAC3 inh)
CC(Sc1nnc2ccccn12)C(=O)Nc1ccc2c(c1)OCO2 (stereo not given)	HDAC3 inh inconclusive
O=C(Oc1ccc(/C=N/NC(=O)c2ccccc2O)cc1)c1ccccc1	none
COCCC(=O)N1CCC(Oc2ccc(C(=O)N3CCCC(COC)C3)cc2)CC1 (stereo not given)	none (no result: ALR inh, HDAC3 inh)
CCN(C(=O)COC(=O)/C=C/c1ccc(O)c(OC)c1)C1CCS(=O)(=O)C1 (stereo not given)	ALR inh 98
N#Cc1ccccc1NC(=S)NC(=O)c1cccnc1	ALR inh 95

Screening results deposited in PubChem BioAssay by several laboratories.
